Assay results reported in PubChem BioAssay AID620 (Sanford-Burnham Center for Chemical Genomics, 2007).
The campaign covered roughly 87,000 compounds. About 360 (0.41%) were called active. Shown is part of a subset that was picked to be rich in actives. Values without a mark were called inactive. Rule as the data show it: active = cytotoxicity above about 50%; inactive = the rest.

Assay: cytotoxicity in HT1080 fibrosarcoma cells, cell-based, fluorescence readout (AID 620);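 also: cells exposed to compound overnight then 4 h with Alamar Blue; 0% = vehicle DMSO and 100% = killing control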
Conditions: HT1080 viability, at 10 µM, hits give high values

Question: Which cytotoxicity does the source give for `COc1cc(OC)c(NC(=O)CCc2ccccc2)cc1Cl` here?
Answer: Its cytotoxicity is -15.4%.

Question: For `Cc1nc2nc(SCC(=O)NCc3ccco3)nn2c(C)c1Cc1c(F)cccc1Cl`, which cytotoxicity is on record?
Answer: The cytotoxicity was -13.6%.

Question: With `Cn1cc(Cl)c(C(=O)N/N=C/c2ccc(OS(=O)(=O)c3ccccc3)cc2)n1` as the molecule, how does the cytotoxicity read?
Answer: Its cytotoxicity is 6.3%.

Question: Which cytotoxicity does the source give for `CCCOc1c(OC)cccc1C1CC(=O)Nc2cc3c(cc21)OCO3` (configuration not stated) here?
Answer: The cytotoxicity was -2.6%.

Question: Which cytotoxicity does the source give for `NC(=O)c1ccccc1OCC(=O)NS(=O)(=O)c1ccc(Cl)cc1` here?
Answer: The cytotoxicity was -12.8%.

Question: With `CCOC(=O)CNc1c(-c2ccc(O)cc2)nc2ccc(Cl)cn12` as the molecule, how does the cytotoxicity read?
Answer: The cytotoxicity was 36.6%.

Question: For `CC[Si](CC)(CC)c1c2c(nc3ccc(OC)cc13)-c1cccc(=O)n1C2`, which cytotoxicity is on record?
Answer: The cytotoxicity was -6.3%.

Question: For `COc1cc(C)c(Cl)cc1S(=O)(=O)n1cnc(C)c1`, which cytotoxicity is on record?
Answer: Its cytotoxicity is -1.4%.

Question: Which cytotoxicity does the source give for `CC(CN1CCOCC1)C(=O)c1ccccc1` (configuration not stated) here?
Answer: The cytotoxicity was -9.8%.

Question: With `Cc1cccc(NC(=O)c2ccc(S(=O)(=O)N(C)C)cc2)n1` as the molecule, how does the cytotoxicity read?
Answer: The cytotoxicity was 36.5%.

Question: Which cytotoxicity does the source give for `CCOc1ccc(-c2nnc3sc(-c4ccccc4OC)nn23)cc1` here?
Answer: Its cytotoxicity is 22%.

Question: Which cytotoxicity does the source give for `CCOC(=O)N1CCN(C(=O)c2cccn3c(=O)c4sccc4nc23)CC1` here?
Answer: Its cytotoxicity is -2.4%.

Question: With `CN(CC(=O)NC1CCCCCCC1)S(=O)(=O)c1cccc2cccnc12` as the molecule, how does the cytotoxicity read?
Answer: The cytotoxicity was -11.8%.

Question: For `Cc1cc(C)n(-c2nc3c(c(=O)[nH]c(=O)n3C)n2CCc2ccccc2)n1`, which cytotoxicity is on record?
Answer: Its cytotoxicity is 15.7%.

Question: With `COc1ccc(C(CC(=O)O)NC(=O)COc2ccc(C)cc2)cc1OC` (configuration not stated) as the molecule, how does the cytotoxicity read?
Answer: Its cytotoxicity is 4.5%.

Question: For `CCCCCCc1ccc(-c2ncc(N)cn2)cc1`, which cytotoxicity is on record?
Answer: Its cytotoxicity is 97.1% (active).

Question: With `CCn1cc(C(=O)O)c(=O)c2cnc(N3CCN(C(=O)Nc4cccc5ccccc45)CC3)nc21` as the molecule, how does the cytotoxicity read?
Answer: Its cytotoxicity is -1.8%.

Question: Which cytotoxicity does the source give for `COc1ccccc1-n1cnc2cc(C(=O)NCc3ccco3)ccc21` here?
Answer: Its cytotoxicity is -2.4%.

Question: For `CCOC(=O)c1csc(NC(=O)C2CCCCC2)n1`, which cytotoxicity is on record?
Answer: The cytotoxicity was -6.3%.

Question: With `O=C(CN(c1ccccc1F)S(=O)(=O)c1ccccc1)NC1CCCCCC1` as the molecule, how does the cytotoxicity read?
Answer: The cytotoxicity was -8.6%.

Question: For `COc1cc(C2C(C#N)=C(C)NC3=C2C(=O)c2ccccc23)cc(OC)c1OC` (configuration not stated), which cytotoxicity is on record?
Answer: The cytotoxicity was 68.6% (active).

Question: With `Cc1ccc2c(c1)[C@@H]1CN(C)CC[C@@H]1N2S(=O)(=O)c1ccc(F)cc1` as the molecule, how does the cytotoxicity read?
Answer: Its cytotoxicity is 3.2%.

Question: For `O=C1CCCN1c1ccc(S(=O)(=O)NCCOc2ccccc2)cc1`, which cytotoxicity is on record?
Answer: Its cytotoxicity is -6.1%.

Question: Which cytotoxicity does the source give for `COc1ccc(C(=O)/C=C(\N)C(F)(F)F)c(O)c1` here?
Answer: The cytotoxicity was -3.6%.

Question: Which cytotoxicity does the source give for `COc1cc(NS(=O)(=O)c2ccc(OC)c(C)c2C)c(OC)cc1Cl` here?
Answer: The cytotoxicity was 55.1% (active).

Question: With `CCc1ccc(OC)c(S(=O)(=O)Nc2ccccc2C)c1` as the molecule, how does the cytotoxicity read?
Answer: Its cytotoxicity is 3.8%.

Question: Which cytotoxicity does the source give for `CCCCCCCCCC(=O)OCC(O)CO` (configuration not stated) here?
Answer: The cytotoxicity was -10.7%.

Question: Which cytotoxicity does the source give for `COc1ccc(NC(=O)C(CC(C)C)NC(=O)c2ccccc2C)cn1` (configuration not stated) here?
Answer: Its cytotoxicity is 0.6%.

Question: For `CC1CC(=O)N(CC(=O)N2CCCC2)c2ccccc2S1` (configuration not stated), which cytotoxicity is on record?
Answer: Its cytotoxicity is 1.5%.

Question: For `Cc1c(C(=O)N2CCOCC2)[nH]c2c1C(=O)CC(c1ccccc1Cl)C2` (configuration not stated), which cytotoxicity is on record?
Answer: The cytotoxicity was 34.2%.

Question: Which cytotoxicity does the source give for `COc1ccc(S(=O)(=O)n2nc(-c3cc(OC)c(OC)c(OC)c3)cc2N)cc1OC` here?
Answer: The cytotoxicity was 1.5%.

Question: With `CC(C)(C)NC(=O)c1ccccc1-c1nc(-c2ccccc2Cl)no1` as the molecule, how does the cytotoxicity read?
Answer: Its cytotoxicity is -5.2%.

Question: With `COc1ccccc1CC(=O)N1CCN(c2cccc(C(F)(F)F)c2)CC1` as the molecule, how does the cytotoxicity read?
Answer: Its cytotoxicity is -8.5%.

Question: With `CCn1ncc(C2=NOC(C(=O)NCC(C)C)C2)c1C` (configuration not stated) as the molecule, how does the cytotoxicity read?
Answer: Its cytotoxicity is 1.4%.

Question: For `COc1cc(C2=NOC(C(=O)NCc3ccccn3)C2)cc(OC)c1OC` (configuration not stated), which cytotoxicity is on record?
Answer: Its cytotoxicity is -2.6%.

Question: With `COc1ccccc1-c1nnc2sc(-c3cc4ccccc4o3)nn12` as the molecule, how does the cytotoxicity read?
Answer: The cytotoxicity was 53.5% (active).

Question: Which cytotoxicity does the source give for `COC(=O)N1[C@H](C)C=C[C@]1(Cc1ccccc1)C(=O)O` here?
Answer: Its cytotoxicity is 90.8% (active).

Question: Which cytotoxicity does the source give for `Cc1c(C(=O)O)[nH]c2c1C(=O)CC(c1ccc(Cl)cc1)C2` (configuration not stated) here?
Answer: Its cytotoxicity is -4.3%.

Question: For `CCOc1ccc(-c2nnc3n2N=C(c2ccc(OC)cc2)CS3)cc1`, which cytotoxicity is on record?
Answer: The cytotoxicity was 11.5%.

Question: Which cytotoxicity does the source give for `COc1cc(CNc2ccccc2SC)cc(OC)c1OC` here?
Answer: Its cytotoxicity is -30.4%.

Question: For `C=CCOC(=O)c1[nH]c2c(c1C)C(=O)CC(c1ccco1)C2` (configuration not stated), which cytotoxicity is on record?
Answer: Its cytotoxicity is 67.5% (active).

Question: Which cytotoxicity does the source give for `COC(=O)NCC(c1cccnc1)N1CCOCC1` (configuration not stated) here?
Answer: The cytotoxicity was 2.8%.

Question: Which cytotoxicity does the source give for `Cn1cc(/C=N/n2cnc3scc(-c4ccc(Cl)cc4)c3c2=O)c2ccccc21` here?
Answer: Its cytotoxicity is 57.8% (active).

Question: Which cytotoxicity does the source give for `Cn1nnnc1Sc1ncnc2scc(-c3ccc(F)cc3)c12` here?
Answer: Its cytotoxicity is 20%.

Question: Which cytotoxicity does the source give for `Cn1c(N)c(C(=O)COC(=O)c2ccco2)c(=O)n(C)c1=O` here?
Answer: Its cytotoxicity is -0.9%.

Question: For `COC(=O)C(NC(=O)c1ccco1)(Nc1nc(C2CC2)cs1)C(F)(F)F` (configuration not stated), which cytotoxicity is on record?
Answer: Its cytotoxicity is 1.9%.

Question: For `O=C(Nc1ccc(N2CCOCC2)cc1)c1cc2ccccc2o1`, which cytotoxicity is on record?
Answer: The cytotoxicity was 1.6%.

Question: With `COC(=O)Nc1nc2ccc(Sc3ccccc3)cc2[nH]1` as the molecule, how does the cytotoxicity read?
Answer: Its cytotoxicity is 62.2% (active).

Question: With `O=C(CCl)Nc1cccc(-c2cnc3ccccc3n2)c1` as the molecule, how does the cytotoxicity read?
Answer: The cytotoxicity was 98.8% (active).

Question: For `CC1CCC(C(C)C)C(OCC(O)CN2CCOCC2)C1` (configuration not stated), which cytotoxicity is on record?
Answer: The cytotoxicity was 2.7%.

Question: With `O=C(Nc1ccc(N2CCN(C(=O)c3ccco3)CC2)c(Cl)c1)c1c(F)c(F)c(F)c(F)c1F` as the molecule, how does the cytotoxicity read?
Answer: The cytotoxicity was -3%.

Question: With `CCOc1ccc(-c2nc(S(=O)(=O)c3ccccc3)c(NCc3cccnc3)o2)cc1` as the molecule, how does the cytotoxicity read?
Answer: Its cytotoxicity is 0.3%.

Question: For `COc1ccccc1C(=O)NC1CCCCCCC1`, which cytotoxicity is on record?
Answer: Its cytotoxicity is 3.1%.

Question: Which cytotoxicity does the source give for `COc1cccc(N2CCN(c3ncnc4c3[nH]c3ccccc34)CC2C)c1` (configuration not stated) here?
Answer: The cytotoxicity was -3%.

Question: For `COc1cc(NC(=O)C2CCCO2)c(C(=O)O)cc1OC` (configuration not stated), which cytotoxicity is on record?
Answer: Its cytotoxicity is 6.7%.

Question: With `COC(=O)CSc1nnc(CNS(=O)(=O)c2ccc(C)cc2)n1C` as the molecule, how does the cytotoxicity read?
Answer: Its cytotoxicity is 6.8%.

Question: Which cytotoxicity does the source give for `NS(=O)(=O)c1ccc(Nc2nc(-c3ccc4ccccc4c3)cs2)cc1` here?
Answer: Its cytotoxicity is -2.9%.

Question: Which cytotoxicity does the source give for `COc1ccc(C(=O)N2CCc3cc(OC)c(OC)cc3C2)cc1OC` here?
Answer: Its cytotoxicity is -5.5%.

Question: For `COc1ccc2nc(NCc3ccccc3)[nH]c2c1`, which cytotoxicity is on record?
Answer: The cytotoxicity was 24.9%.

Question: For `COc1ccc(OC)c(Nc2cc(C)nc3ccccc23)c1`, which cytotoxicity is on record?
Answer: The cytotoxicity was 20.6%.

Question: For `Cc1oc(-c2ccccc2F)nc1CS(=O)(=O)CC(=O)N1CCc2ccccc21`, which cytotoxicity is on record?
Answer: The cytotoxicity was -3.2%.

Question: With `Nc1nonc1C(=O)NCCNCc1cc(Br)ccc1OCc1ccc(F)cc1` as the molecule, how does the cytotoxicity read?
Answer: The cytotoxicity was 21.8%.
